# tim10-1 inh = growth inhibitors of tim10-1 mutant yeast; AID 463190; S. cerevisiae tim10-1 ts strain growth, BacTiter-Glo, 24 h; 330,000 compounds, 2.2% hits; inhibition, % at 20 µM;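 active = inhibition of at least 40%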;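 note: mutant grown at 25 °C; 0% = DMSO wells with yeast and 100% = wells holding no yeast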
# Mot1-301 SUMO = inhibitors of SUMOylation pathway: yeast Mot1-301 growth rescue | 320,000 compounds, 1% hits | AID 2716 | S. cerevisiae Mot1-301 growth rescue, ATP luminescence, 38.5C; percent above DMSO median, 100 means doubled | growth rescue, % at 18.8 µM;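 active = every valid replicate shows activation above 250% relative to neutral control wells; inactive = the rest, any valid replicate at or below 250%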;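 note: OY570 slx delta 5 strain wells were the positive control but not used for scaling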
# tim23-1 inh = growth inhibitors of tim23-1 mutant yeast | inhibition, % at 20 µM | 330,000 compounds, 1.3% hits | S. cerevisiae tim23-1 growth, BacTiter-Glo luminescence, 24 h;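 active = growth inhibition of the mutant yeast at or above 50%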;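 note: temperature-sensitive mutant grown at 25 °C; plate controls were DMSO-treated mutant yeast for no effect and medium wells lacking yeast for full effect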
# TIM10 inh = TIM10 yeast growth inhibition; inhibition, % at 10 µM; 330,000 compounds, 1.4% hits; S. cerevisiae TIM10 strain growth, BacTiter-Glo luminescence, 24 h; AID 463195;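 active = inhibition of 40% or more at the single tested concentration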;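 note: wild-type TIM10 isogenic control strain grown at permissive 25 °C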
# PfHsp90 set2 = growth inhibition of yeast expressing Plasmodium Hsp90; S. cerevisiae expressing PfHsp90, BacTiter-Glo ATP, 48 h; yeast lacking PDR1 and PDR3 efflux regulators; inhibition, % at 9.4 µM; 310,000 compounds, 0.32% hits; AID 504621;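 active = every replicate shows inhibition above about 80%, whatever the replicate mean, limit read from the data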;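 note: 0% = DMSO neutral controls and 100% = 20 µM radicicol positive controls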
# TIM10 conf = confirmation of TIM10 yeast growth inhibitors | 4,600 compounds, 63% hits | shares compounds with TIM10 inh | inhibition, % at 10 µM | S. cerevisiae tim10 strain growth, BacTiter-Glo luminescence, 24 h | AID 463215;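 active = inhibition of yeast growth at or above a set limit in either of two replicates at 10 µM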;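 note: this counterscreen used the strain with wild-type TIM10; 0% = yeast with DMSO and 100% = medium wells lacking yeast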
# tim23-1 confirm = confirmation of tim23-1 mutant yeast growth inhibitors; 4,400 compounds, 83% hits; inhibition, % at 20 µM; AID 463218; S. cerevisiae tim23-1 growth, BacTiter-Glo luminescence, 24 h; shares compounds with tim23-1 inh;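 active = inhibition above about 39% in either of two replicate wells at 20 µM, limit read from the data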;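 note: temperature-sensitive tim23-1 mutant grown at 25 °C; 0% = DMSO wells with yeast and 100% = medium wells without yeast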
# Numbers without * were called inactive; i = inactive; / = no result shown; ! = repeats disagree. The list is not random: actives were taken first. Their share in the collection is about 4.4%.
SMILES,tim10-1 inh,Mot1-301 SUMO,tim23-1 inh,TIM10 inh,PfHsp90 set2,TIM10 conf,tim23-1 confirm
C#CCOCCOCCOCCNc1nc(N2CCN(C(=O)Cn3cc(CCCCN)nn3)CC2)nc(N2CCN(C(=O)Cn3cc(CCCN=C(N)N)nn3)CC2)n1,-20.3,16.9,12.5,3.3,-10.9,/,/
CN(CC(=O)Nc1ccccc1Cl)C(=O)c1cc(C2CC2)nn1-c1ccccc1,-28.9,6.6,17.1,-38.1,34.2,/,/
Cc1ccc(N2C(=O)C3C4C=CC(CC4)C3C2=O)cc1[N+](=O)[O-] (stereo unspecified),1.3,6.7,10.5,5.7,-5.3,/,/
CC(C)CN1CCC(=O)N([C@H](CO)c2ccccc2)CC1,-2.8,-1.1,17.0,-7.1,-6.3,/,/
CSc1ccc(/C=N/NC(=O)CN2CCN(Cc3ccccc3)CC2)cc1,0.4,5.7,16.9,8.1,-12.9,/,/
CC1(C)Cc2c(sc(NC(=O)C(=O)NCC3CCCO3)c2C(N)=O)CO1 (stereo unspecified),3.3,10.8,-12.6,-7.2,-66.5,/,/
CCCCNC(=S)N/N=C/c1ccccc1F,35.4,-4.7,50.5*,46.6*,-7.9,-9.8,40.2*
COc1ccc(C(=O)CC(Nc2ccc([N+](=O)[O-])cc2)c2ccc(OC)cc2)cc1 (stereo unspecified),25.0,-11.0,27.6,26.5,1.3,/,/
Cc1ccc(-c2nnc(N3CCCCCC3)c3ccccc23)cc1,24.7,i,59.9*,43.8*,0.3,14.7,54.2*
Nc1nnc(SCC(=O)c2ccccc2)s1,9.6,16.2,4.5,-5.8,1.4,/,/
CN1CCN(C(=O)c2ccc(CS(=O)Cc3ccc(Cl)cc3)o2)CC1 (stereo unspecified),6.9,13.2,11.3,-4.9,-5.4,/,/
CCN(CC)C(=O)c1sc2nc(-c3cccs3)cc(-c3cccs3)c2c1N,34.7,-4.0,52.9*,42.7*,-0.4,34.8*,43.2*
Cc1ccn2cc(C(=O)Nc3ccc4c(c3)OCCO4)nc2c1,29.4,9.0,50.3*,43.8*,-13.0,24.8,49.5*
CC1(C)CC2CC(C)(CN2S(=O)(=O)c2cccc(C(N)=O)c2)C1 (stereo unspecified),16.7,-0.3,29.0,1.7,-5.4,/,/
CN1CCc2c(OCC(=O)N3N=C(c4cccs4)CC3c3ccc(F)cc3)cccc2C1=O (stereo unspecified),29.7,13.2,43.2,40.0,-15.1,-26.1,/
CCc1oc2ccccc2c1C(=O)CCN1CCCCC1,33.2,12.0,52.5*,56.5*,3.4,41.3*,-121.5
COc1ccc(C(=O)NCCn2ccc3ccccc32)cc1,-11.3,8.4,25.6,3.4,5.3,/,/
Nn1c(-c2ccc(F)cc2)nc2ccccc2c1=O,15.2,323.3,15.2,9.5,-13.4,/,/
Oc1ccc(N=Nc2ccc(Br)cc2)c(O)c1,37.2,12.9,68.4*,47.7*,-11.9,63.8*,2.2
Cn1c(/C(C#N)=C/c2ccncc2)nc2ccccc21,35.0,2.8,67.7*,45.9*,-25.4,19.2,63.1*
CCOc1ccccc1/C=c1\sc2ncnn2c1=O,37.7,2.2,60.0*,43.1*,/,31.7*,73.9*
COc1ccc(Sc2nc(-c3ccccn3)ncc2OC)cc1,27.2,1.1,43.5,30.4,6.9,/,/
CC(C)(C)OC(=O)N(CCc1ccccc1)Cc1cccc(OCc2cccc(NC(=O)C3CC3)c2)c1,/,/,/,/,8.2,/,/
CSCCC(NS(=O)(=O)c1ccccc1F)C(=O)Nc1cccc(C)n1 (stereo unspecified),4.1,-11.4,0.4,-2.2,-57.0,/,/
C=CCN(C(=O)c1csnn1)C(C(=O)NC1CCCC1)c1c(F)cccc1Cl (stereo unspecified),12.8,-5.7,9.6,-8.0,5.5,/,/
SMILES,tim10-1 inh,Mot1-301 SUMO,tim23-1 inh,TIM10 inh,PfHsp90 set2,TIM10 conf,tim23-1 confirm
N#C/C(=C\c1ccccc1Cl)C(=O)Nc1ccccn1,32.8,-7.0,63.9*,43.3*,2.6,23.4,42.0*
Cn1c(N2CCOCC2)nc2c1c(=O)n(Cc1ccc(Cl)cc1)c(=O)n2C,-41.3,10.2,22.2,-26.0,13.3,/,/
N#CC1=C(N)Oc2n[nH]c(-c3cccs3)c2C1c1ccccc1C(=O)O (stereo unspecified),11.1,-4.5,17.1,-13.9,1.6,/,/
COc1cnc(-c2ccccn2)nc1Oc1ccccc1,-5.1,-4.5,-8.3,-38.1,-4.5,/,/
O=C(C#Cc1ccccc1)c1ccco1,21.7,43.4,61.0*,55.7*,104.1*,68.8*,62.3*
O=C(Nc1ccc(-c2cn3ccccc3n2)cc1)c1ccco1,-17.6,/,59.5*,44.3*,21.9,1.1,59.1*
CCOC(=O)c1sc(-c2ccccn2)nc1C,7.5,-7.5,8.4,10.0,-4.0,/,/
O=c1oc(-c2cccs2)nc2c1cnn2-c1ccccc1,37.8,3.0,50.7*,46.9*,-18.9,34.4*,46.6*
COc1cccc(C(=O)CN(C(=O)c2ccc(Cl)c(Cl)c2)N2C(=O)C3CCCCC3C2=O)c1 (stereo unspecified),33.6,-5.9,34.9,36.8,-11.6,/,/
Oc1c(C=Nc2ccccc2)sc2ccccc12,32.9,-22.4,66.2*,40.2*,22.4,45.4*,62.1*
COc1cccc(/C=N/n2c(N)nc3ccccc32)c1OC,10.3,616.0,59.6*,43.8*,-11.8,45.2*,38.1
CCCCCCCCC1=NCCc2c1[nH]c1ccccc21,38.4,-54.1,57.1*,45.0*,-8.3,12.8,43.0*
O=C(N/N=C/c1ccccc1O)c1cccc2ccccc12,-13.2,41.7,66.5*,40.7*,-14.8,21.0,39.0
CN1CCN(S(=O)(=O)c2csc(C(N)=O)c2)CC1,15.4,1.3,-0.2,-3.3,14.6,/,/
COc1ccc(C(=O)NCC(c2ccco2)N(C)C)cc1S(=O)(=O)NCc1ccc(Cl)cc1 (stereo unspecified),-10.5,13.7,-16.1,-6.3,8.6,/,/
O=C(Nc1ccc2oc(-c3ccccc3F)nc2c1)c1ccccc1F,6.6,7.7,60.5*,55.0*,13.1,60.1*,78.8*
N#Cc1ccccc1Cn1cc(/C=C/[N+](=O)[O-])c2ccccc21,31.9,-26.9,69.1*,66.7*,10.5,-1.1,81.8*
Cc1ccc2cc3cc(C(=O)NCCCN4CCCCCC4)oc3nc2c1,33.3,-3.9,50.6*,58.3*,13.9,-4.8,22.6
CN(C)S(=O)(=O)c1ccc(N2CCCC2)c(C(=O)Nc2ccc(N3CCOCC3)cc2)c1,25.3,-8.4,-11.1,5.0,-2.6,/,/
CC(=O)SC(C[N+](=O)[O-])c1cn(C(C)=O)c2ccccc12 (stereo unspecified),26.6,404.3*,88.7*,79.8*,124.3*,85.9*,-75.8
Cc1cc2n(n1)C(c1ccc(N(C)C)cc1)Nc1ccccc1-2 (stereo unspecified),34.2,-9.0,55.3*,40.1*,/,34.4*,63.9*
O=C1C=CC2C(c3ccc4c(c3)OCO4)CC1N2Cc1ccccc1 (stereo unspecified),22.6,11.8,57.9*,44.3*,-7.8,51.0*,46.9*

# Bioassay records: PubChem, several laboratories
